ugtP null kill – compounds lethal to S. aureus RN4220 ugtP deletion mutant | hit rate 0.54% among 330,000 | AID 1259309 | growth inhibition, % (test concentration not listed) | OD600 growth, 16 h; in the data active = growth inhibition above about 68%
RN4220 kill – S. aureus RN4220 growth inhibition; OD600, 16 h; inhibition, % (test concentration not listed); hit rate 0.33% among 330,000; in the data active = inhibition above about 85%
Mtb hypoxia inh – reduces hypoxia-regulated biosensor signal in M. tuberculosis; fluorescence inhibition, % (concentration not given with the values); hit rate 0.1% among 300,000; M. tuberculosis hypoxia-regulated fluorescent reporter, fluorescence; in the data active = fluorescence inhibition mostly above about 23%, no sharp cut-off; inactive = mostly below about 17%
Mtb betalactam – beta-lactam sensitization of Mtb H37Rv; M. tuberculosis H37Rv growth with meropenem, percent inhibition; inhibition, % at 25 µM; hit rate 0.27% among 330,000; call rule not given here;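 note: growth measured after seven days incubation then overnight dye step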
Of the large screens only hits and unclear results are named; the others gave an inactive call. This is a sample that favours compounds with a hit; in the whole collection about 0.61% have one here.

COc1ccc(Nc2nc(-c3cccs3)nc3ccccc23)cc1	ugtP null kill 95.4
O=C(/C=C/c1ccco1)Nc1ccccc1N1CCCC1	none
O=C(c1ccccc1)c1nn(-c2ccc(Cl)cc2)c(=O)cc1C(F)(F)F	RN4220 kill 94.2 (no result: Mtb hypoxia inh)
FC(F)(F)c1cc(C(F)(F)F)c2ccc(N3CCN(c4ccc(Cl)cc4)CC3)nc2n1	none
Oc1ccc(Nc2nc(-c3ccccc3)nc3ccccc23)cc1	none
Cn1c(C=NNc2nc3ccccc3[nH]2)nc2ccccc21	none (no result: Mtb betalactam)
Cc1ccccc1OCc1n(CC(=O)OC2CC(C)CCC2C(C)C)c2ccccc2[n+]1C (configuration not stated)	ugtP null kill 100.8, RN4220 kill 100.1 (not shown: Mtb hypoxia inh)
CCN1C(=O)C(=Cc2ccc(C)s2)SC1=Nc1ccc(OC)cc1	none (no result: Mtb betalactam)
COc1ccc(C=NNC(=O)c2ccncc2)cc1CN1CCN(c2ccc(F)cc2)CC1	none (not shown: Mtb hypoxia inh, Mtb betalactam)
CC(=O)N/N=C/c1c(C)[nH]n(-c2ccccc2)c1=O	none (no result: ugtP null kill, RN4220 kill, Mtb hypoxia inh)
Cc1ccc(CO/N=C/C2=C(Cl)c3ccccc3CC2)cc1	none (no result: ugtP null kill, RN4220 kill, Mtb hypoxia inh)
Cc1cccn2c(=O)c(C=NO)c(Nc3ccccc3F)nc12	none (no result: Mtb betalactam)
O=C(COc1ccccc1)NC1C(=O)N2C(C(=O)O)=C(Cl)CSC12 (configuration not stated)	ugtP null kill 100.7, RN4220 kill 100.7 (not shown: Mtb hypoxia inh)
Cc1nnc(SCc2ccc(F)cc2Cl)s1	none
CCC(C)N=Cc1c(Nc2ccccc2)nc2c(C)cccn2c1=O (configuration not stated)	Mtb hypoxia inh 50.7
O=C(Nc1ccc(Cl)c([N+](=O)[O-])c1)C(Sc1ccccc1)c1ccccc1 (configuration not stated)	ugtP null kill 99.2, RN4220 kill 85.9
Cc1ccc(N=C2SC(C(=O)Nc3ccc(OC(F)(F)F)cc3)C(N)=C2C(=O)Nc2c(C)cc(C)cc2C)cc1 (configuration not stated)	ugtP null kill 100.4, RN4220 kill 100.0
CCSc1ncc(C=NNc2ccc(F)cc2)n1C	none (no result: Mtb hypoxia inh, Mtb betalactam)
COc1ccc(-c2c[n+](CC(=O)OC3CC(C)CCC3C(C)C)c3n2CCC3)cc1 (configuration not stated)	ugtP null kill 99.9, RN4220 kill 99.8 (not shown: Mtb hypoxia inh)
CCc1nc(NCCC(C)C)c(C#N)c2c1CCCC2	ugtP null kill 87.8
Cc1noc(C)c1NC(=O)N(C)CC1Oc2ccc(NC(=O)Cc3ccccc3)cc2C(=O)N(C(C)CO)CC1C (configuration not stated)	none (no result: Mtb betalactam)
Cc1ccc(NC(=O)c2ccc(Nc3c([N+](=O)[O-])cc([N+](=O)[O-])cc3[N+](=O)[O-])cc2)cc1	Mtb hypoxia inh 45.7
Cc1ccc2nc(/C(C#N)=C\c3ccc([N+](=O)[O-])o3)[nH]c2c1	ugtP null kill 98.7, RN4220 kill 99.5 (not shown: Mtb hypoxia inh)
O=C(/C=C/c1ccco1)NC(=S)Nc1cc(C(F)(F)F)ccc1N1CCOCC1	none (no result: ugtP null kill, RN4220 kill, Mtb hypoxia inh)
O=C(/C=C/c1ccco1)NC(=S)Nc1ccccc1N1CCCC1	ugtP null kill 98.6
Cc1ccc(-c2cc(-c3ccc(C)cc3O)[nH]n2)cc1	none
CCc1ccc2[nH]c3nc(SCC(=O)NNC(=O)c4ccc(C(C)(C)C)cc4)nnc3c2c1	ugtP null kill 85.1
CCOC(=O)C(=O)NN=Cc1ccco1	none (no result: Mtb betalactam)
Cc1cc(N2CCOCC2)ccc1C=C1NC(=O)N(CC(=O)Nc2ccc(F)cc2)C1=O	none (no result: Mtb betalactam)
Cc1ccc(O)c(-c2cc(-c3cccc(Br)c3)n[nH]2)c1	RN4220 kill 86.9
COc1ccc2nc(C)cc(NN=Cc3ccc(F)cc3)c2c1	Mtb hypoxia inh 77.5 (no result: Mtb betalactam)
CC(c1ccccc1)N1C(=O)c2ccc(C(=O)Nc3ccc(Br)cc3C(=O)O)cc2C1=O (configuration not stated)	ugtP null kill 92.0, RN4220 kill 100.5
Cc1cccc(S(=O)(=O)Nc2cccc(-c3cn4ccsc4n3)c2)c1	ugtP null kill 84.7
CC(C)[C@@H]1CC[C@@H](C)C[C@H]1OC(=O)C[n+]1cc(-c2ccc(Cl)cc2)n2c1CCCCC2	ugtP null kill 100.4, RN4220 kill 100.6 (not shown: Mtb hypoxia inh)
O=C1c2ccccc2C(=O)c2c1ccc1c(=O)n(-c3ccccc3)[nH]c21	none
CS(=O)(=O)c1ccc(C(O)C(CO)NC(=O)C(Cl)Cl)cc1 (configuration not stated)	Mtb hypoxia inh 79.9 (no result: Mtb betalactam)
CCCCN1CC(=O)N2C(c3ccc(OC)cc3)C3C(=O)N(CC)C(=O)C3[C@]2(Cc2ccccc2)C1=O (some centres not stated)	none (no result: Mtb betalactam)
CC(C)(C)OC(=O)NC(COCc1ccccc1)C(=O)NC(CO)C(O)C1CC1C(=O)NC1CC1 (configuration not stated)	none (no result: Mtb betalactam)
C=CCN1C(=O)/C(=C/c2ccc(OC(C)=O)c(OCC)c2[N+](=O)[O-])SC1=S	ugtP null kill 100.0, RN4220 kill 99.0 (no result: Mtb betalactam)
CC(=O)C1C(c2cccc(C(F)(F)F)c2)NC(=O)N(Cc2ccccc2)C1C (configuration not stated)	none (no result: Mtb betalactam)
CCCCCCC(N)CC(=O)O (configuration not stated)	none (no result: Mtb betalactam)
O=C1CC(c2ccccc2)CC(=NCCO)/C1=C(/O)CCCN1C(=O)c2ccccc2C1=O (configuration not stated)	none (no result: Mtb betalactam)
Cc1nnc(SCC2=C(C(=O)O)N3C(=O)C(NC(=O)c4cc(F)c(F)cc4Cl)C3SC2)s1 (configuration not stated)	ugtP null kill 100.4, RN4220 kill 99.7
CC(=NNC(=O)Cc1cccs1)c1ccco1	none (no result: Mtb betalactam)
CC(=NNC(=S)NCc1ccccc1)c1ccccc1	none (no result: Mtb betalactam)
O=C(CSc1nc2ccccc2c(=O)n1Cc1ccccc1)Nc1ccc(Br)cc1C(=O)O	ugtP null kill 99.3
COc1ccc2[nH]c3c(C)c4ccncc4c(C)c3c2c1	ugtP null kill 96.0, RN4220 kill 98.4 (no result: Mtb hypoxia inh)
CC(=NNc1nc2c(s1)CCCC2)c1ccc(Cl)cc1	none (no result: Mtb betalactam)
CC(C)(C)C1CCc2c(sc(NC(=O)CSc3ncn[nH]3)c2C#N)C1 (configuration not stated)	ugtP null kill 88.4
Cc1c(C=NNC(=O)c2sc3ccccc3c2Cl)cnn1C	none (no result: Mtb hypoxia inh, Mtb betalactam)
COc1cccc(Nc2nc(-c3cccs3)nc3ccccc23)c1	none
COC(=O)Cc1cc(=O)[nH]c(N=C(N)Nc2ccc(C(C)C)cc2)n1	none (no result: Mtb betalactam)
CC(=O)OCC1=C(C(=O)O)N2C(=O)C(NC(=O)COc3ccc(F)cc3)C2SC1 (configuration not stated)	ugtP null kill 100.6, RN4220 kill 100.5, Mtb hypoxia inh 37.2 (no result: Mtb betalactam)
FC(F)(F)Oc1ccc(C2NCc3ccccc3-n3cccc32)cc1 (configuration not stated)	ugtP null kill 93.6
COc1ccc(N(CC(=O)NN=Cc2cccc3c2OCCO3)S(=O)(=O)c2ccc(NC(C)=O)cc2)cc1	none (no result: Mtb hypoxia inh, Mtb betalactam)
CS(=O)(=O)c1ccc(C(O)C(CF)NC(=O)C(Cl)Cl)cc1 (configuration not stated)	ugtP null kill 99.9, RN4220 kill 99.1 (not shown: Mtb hypoxia inh, Mtb betalactam)
CN(C)CC/C=C1/c2ccccc2Sc2ccc(Cl)cc21	none
CC(c1ccccc1)N1C(=O)c2ccc(C(=O)Nc3ccccc3C(=O)O)cc2C1=O (configuration not stated)	none
CC1CCC(C(C)C)C(OC(=O)Cn2c(-c3ccc(Br)cc3)[n+](C)c3ccccc32)C1 (configuration not stated)	ugtP null kill 100.3, RN4220 kill 100.0 (not shown: Mtb hypoxia inh)
COc1ccc(Cc2n[nH]c(=S)n2NC(=O)Nc2ccc(Cl)c(Cl)c2)cc1	ugtP null kill 99.8, RN4220 kill 100.4

Source: PubChem
